# Screening results as filed in PubChem BioAssay.
# Compounds with a hit are over-represented: about 19% of the library has one in this group of screens.
# IL-1B inflam inh = inhibitors of inflammasome signaling (IL-1 beta secretion). THP-1 LPS/ATP IL-1B secretion, AlphaLISA, 16 h; active compounds read low. activity change, % at 57.5 µM. 4.7% of 360,000 active. AID 743279; in the data active = activity change below about -50%; inconclusive = mostly about -30% to -49%
#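 Secreted IL-1B measured by AlphaLISA bead assay after 16 h compound exposure of THP-1 cells; compounds (final up to 57.5 uM) added 1 h before LPS (250 ng/mL) and ATP (1.25 mM) stimulation; lower signal means less secretion.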
# TDP1 cell noCPT = qHTS for Inhibitors of human tyrosyl-DNA phosphodiesterase 1 (TDP1): qHTS in cells in absence of CPT | DT40 Tdp1-/- hTDP1 cells, no CPT, ATP luminescence, 48 h | Potency, µM (highest dose often 46.2 µM), for inactives: at the top dose activity change, negative = growth inhibition, hits mostly inhibitors | AID 686978, 2013 | 15% of 420,000 active; note: potency is the fitted concentration of half-maximal effect; nearly all actives have a fitted effect of over 55% in size
#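 Camptothecin absent (DMSO only). Human TDP1-complemented DT40 knockout cells, 400 cells/well, 37 °C for minimum 48 hr; ATP measured via CellTiter-Glo, 30 min dark incubation, luminescence.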
# HT1080 IDH1KD tx = kills HT-1080 cells with IDH1 knockdown; HT-1080 IDH1 knockdown viability, ATP luminescence, 48 h; Potency, µM (series often up to 46.1 µM), without a hit: top-dose activity, negative = toxicity, actives largely listed as cytotoxic; 2% of 360,000 active; AID 686971;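 note: potency is the fitted concentration of half-maximal effect; 0% = DMSO wells and -100% = cell-free medium wells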
#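 IDH1KD HT-1080 cells, 750/well, RPMI + 5% FBS; compound pinned after 2 h settling; 48 h, 37 °C; CellTiter-Glo luminescence; % activity normalised to DMSO and no-cell wells; curves fitted, classed by r2 and efficacy.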
# uPA surface inh = inhibitors of cell surface uPA generation; Potency, µM (series often up to 38.3 µM), inactives show at the top dose activity change, negative = inhibition, usual class: inhibitors; 0.31% of 330,000 active; cell surface uPA generation assay, qHTS; active = well fitted inhibition curve with a large enough effect; inconclusive = small, poorly fitted or top-dose-only effect; inactive = no such curve, though single readings can be large or run the other way; tested in mouse RAW 264.7 cells; note: potency is the fitted concentration of half-maximal effect; nearly all actives have a fitted effect of over 55% in size
# HT1080NT lethal = kills 2HG-producing HT-1080-NT fibrosarcoma cells; Potency, µM (titrated, usually from 46.1 µM), for inactives: at the highest dose activity, negative = less viability, usual class: cytotoxic; 1.6% of 360,000 active; AID 686970; HT-1080-NT fibrosarcoma viability, CellTiter-Glo ATP luminescence, 48 h;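 note: NT is the 2HG producing partner of a matched IDH1 knockdown line; potency is the fitted concentration of half-maximal effect; 0% = DMSO-treated cells and -100% = media-only wells without cells; nearly all actives have a fitted effect of over 55% in size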
#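 Fibrosarcoma NT cells, 750 per well in 5% FBS RPMI, were exposed to compound for 48 hours. Viability: CellTiter-Glo luminescence.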
# TDP1 cell CPT = DT40-hTDP1 cell growth loss with CPT | chicken DT40 Tdp1-/-;hTDP1 cells + 20 nM CPT, ATP luminescence, 48 h | Potency, µM (top dose mostly 46.2 µM), inactives show at the highest dose activity change, negative = growth inhibition, usual class: inhibitors | 12% of 420,000 active; note: potency is the fitted concentration of half-maximal effect; nearly all actives have a fitted effect of over 55% in size
#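 Chicken DT40 Tdp1-/- cells stably complemented with human TDP1 were seeded at 400 cells/well in medium containing 20 nM camptothecin, exposed to pin-transferred compounds, and grown at 37 °C for at least 48 hr. Viability was read as ATP luminescence.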
# The depositor's hits bear a star; ? = inconclusive; . = no result given; [ ] = another dose, or the depositor's remark. Unless noted, calls come from the whole dose curve; as a rule, active = well fitted curve in the direction sought with a large enough effect; inconclusive = small, poorly fitted or top-dose-only effect, or another doubt; inactive = no such curve, though single readings can be large; an effect the other way counts as inactive or inconclusive. Unless noted, % is set by controls: 0 for no effect and ±100 for the full control effect.
SMILES,IL-1B inflam inh,TDP1 cell noCPT,HT1080 IDH1KD tx,uPA surface inh,HT1080NT lethal,TDP1 cell CPT
CCOc1ccc(CCNC(=O)c2ccc3c(=O)[nH]c4c(C(=O)NC(C)C)sc(=S)n4c3c2)cc1,9,13µM*,1%,11%,-1%,23µM*
CCc1ccc(NC2=CC(=O)CC(C)(C)C2)cc1,-56*,-13%,-2%,-5%,12%,-5%
Cc1cc([N+](C)(C)C)cc(C)c1/C=C/c1ccnc2ccccc12,.,3.2µM*,.,.,.,3.5µM*
COc1ccccc1NC(=O)Nc1nc(C(N)Cc2ccccc2)cs1 (configuration not stated),?,18µM*,?,.,23µM*,23µM*
COc1ccccc1-c1cnc2c(c1)C(=O)N([C@@H](C)CO)C[C@@H](C)[C@H](CN(C)C(=O)c1cccnc1)O2,19,15%,6%,.,5%,-6%
COc1ccc(C2=CCN3CCCCC3C2)c(-c2ccc(OC)c(OC)c2)c1 (configuration not stated),-22,?,10%,-9%,12%,?
CC(C)=CCC12Oc3cc(O)ccc3C1(O)Oc1cc(O)c([C@H]3C=C(C)CC(c4ccc(O)cc4O)[C@H]3C(=O)c3ccc(O)cc3O)c(O)c1C2=O (some centres not stated),22,26µM*,?,5%,?,?
Fc1ccc(Oc2nc(-c3ccccn3)nc3ccccc23)cc1,.,5.8µM*,?,-10%,-23%,4.6µM*
CCC(C(=O)NC(C)(C)C)N(Cc1ccccc1Cl)C(=O)c1snc(C(N)=O)c1N (configuration not stated),27,8%,1%,8%,7%,-4%
Cc1ccccc1Cn1cccc1/C=C1/C(=N)N2C=CSC2=NC1=O,13,29µM*,?,-3%,?,18µM*
Cc1cc(=O)oc2c(C(=O)/C=C/c3ccccc3)c(O)ccc12,10,?,3%,-3%,0%,4%
COc1cc(C2C(C(C)=O)=C(O)C(=O)N2Cc2ccccc2)ccc1O (configuration not stated),-10,19%,7%,2%,15%,14%
COc1ccccc1N1CCN(C(CNC(=O)C(=O)NCCN(C)C)c2cccnc2)CC1 (configuration not stated),.,-19%,.,.,.,-11%
OC[C@H]1O[C@@H](O[C@H]2[C@H](O)[C@@H](O)[C@H](O)O[C@@H]2CO)[C@H](O)[C@@H](O)[C@@H]1O,.,-13%,.,.,.,18%
Cc1cc(-c2ccc(C(C)C)c(S(=O)(=O)N3CCN(c4ccccc4)CC3)c2)on1,31,2.1µM*,1.8µM*,2%,1.5µM*,2.6µM*
O=C(CCNS(=O)(=O)c1ccc(Br)cc1)NC1CCN(Cc2ccccc2)CC1,?,13µM*,-4%,2%,-2%,?
COc1ccc(CNCc2cccc(Oc3ccccc3)c2)cc1,-80*,?,?,-14%,-22%,-13%
COC(=O)c1cc(=O)n(Cc2cccs2)c(=NCc2cccs2)s1,35,-13%,0%,-1%,23%,-26%
COC(=O)C1=C(C(=O)OC)[C@@H]2N(C)c3ccc(OC)cc3[C@@]23C[C@@H](C(=O)OC)N(C(=O)c2ccc(Br)cc2)C3=N1,9,26µM*,?,?,23µM*,?
COc1ccccc1CN(C)C(=O)c1cc(S(=O)(=O)N2CCCCCC2)ccc1OC,-15,?,-13%,.,-12%,?
CCC(C)[C@H](NC(=O)c1cc2cc(Cl)ccc2n1C)C(=O)N1CCC(C(=O)O)CC1 (some centres not stated),1,-7%,7%,-1%,0%,0%
COc1ccc(CCNC(=O)CCc2cn(Cc3ccc(F)cc3)c3ccccc23)cc1OC,.,16µM*,.,.,.,?
CC[N+](C)(C)CC/C=C1/c2ccccc2Sc2ccc(Cl)cc21,.,-6%,?,6%,10%,7%
Cc1ccc(C)c(CC(=O)N2CCCC(c3cc(C(=O)Nc4ccc5c(c4)OCO5)no3)C2)c1 (configuration not stated),-25,16µM*,?,.,?,15µM*
Nc1nc2[nH]c(=S)[nH]c2c(=O)[nH]1,.,2%,.,.,.,3%
SMILES,IL-1B inflam inh,TDP1 cell noCPT,HT1080 IDH1KD tx,uPA surface inh,HT1080NT lethal,TDP1 cell CPT
Cc1noc(C)c1C(=O)N1CCC2(CCCN(c3ccncc3)C2)CC1,.,-4%,.,.,.,25%
CCCn1c(NC(=O)c2cccc(C)c2C)nc2ccccc21,9,15µM*,?,-17%,?,13µM*
CC(C)(C)NC(=O)C12CCC(C)(c3nc4ccccc4nc31)C2(C)C (configuration not stated),21,22µM*,-12%,.,9%,11µM*
CCc1cccc(NC(=O)c2snc3c(=O)[nH]cnc23)c1,13,-13%,4%,-1%,18%,-8%
O=C(OCCOCCN=C1NS(=O)(=O)c2ccccc21)c1ccccc1,46,2%,18%,-2%,12%,-5%
N#Cc1ccc(COc2ccc(CCO)cc2-n2nc3ccccc3n2)cc1,11,16µM*,?,5%,-26%,?
COc1ccc(CCCNC(=O)C2(C)Cc3c(-c4ccc5c(c4)OCO5)ccnc3O2)cc1 (configuration not stated),0,5.8µM*,?,.,?,5.2µM*
C=CCc1cccc(/C=N/NC(=O)CNc2ccccc2OC)c1O,253,21µM*,18µM*,?,?,?
COc1cccc2c(SCC(=O)N/N=C/c3ccc(O)c(O)c3)cc(C)nc12,-64*,?,?,-10%,-16%,-27%
CCN(CC)C(=S)Sc1c(-c2ccccc2)c2cc(Cl)ccc2[nH]c1=O,-61*,?,?,9%,-17%,2.3µM*
CCOc1ccc(NC(=O)Nc2cc3c(cc2N2CCCCC2)n(C)c(=O)n3C)cc1,.,13µM*,.,.,.,12µM*
CC1=CN2C(=N)/C(=C/c3ccc(Sc4ccc(Cl)cc4)o3)C(=O)N=C2S1,-69*,-19%,?,-10%,?,9%
CC(=O)N1N=C(c2cccc(NS(=O)(=O)c3ccc(C)cc3)c2)CC1c1ccco1 (configuration not stated),-20,?,?,-1%,-4%,?
CCOC(=S)SCC(=O)Nc1nc(-c2ccccc2)cs1,?,2.6µM*,?,-6%,?,2.9µM*
O=C(O)c1ccc(/C=N/Nc2nc3ccccc3[nH]2)cc1,13,6%,-3%,2%,2%,-2%
CCOc1ccccc1CN1CCN(Cc2ccon2)CC1CCO (configuration not stated),14,1%,1%,-3%,-7%,1%
